Screening data from PubChem BioAssay.
LASV entry inh = qHTS for Inhibitors of binding or entry into cells for Lassa Virus | Lassa virus pseudotyped entry inhibition, cell-based qHTS | Potency, µM (titrated, usually from 49.2 µM), for the others: at the highest dose activity change, negative = inhibition, most hits filed as inhibitors | 18,000 compounds, 4.1% hits
Marburg entry = qHTS for Inhibitors of binding or entry into cells for Marburg Virus. 18,000 compounds, 6.5% hits. Marburg virus pseudotype entry/binding inhibition, cell-based. Potency, µM (series often up to 49.2 µM), inactives show at the top dose activity change, negative = inhibition, hits mostly inhibitors
An asterisk follows results filed as active; ? = inconclusive; · = no result given; ! = not active in a repeat; [ ] = remark or other dose. Rows were chosen to be rich in hits. Some 8% of all compounds tested hit in one or more screens of this group. Calls follow the shape of the full dose curve; tested in HEK293 cells. % is scaled to controls: 0 for no effect and ±100 for the full control effect; potency is read from the fitted curve at half-maximal effect.

SMILES	LASV entry inh	Marburg entry
CC(C)CC1C(=O)N2CCCC2C2(O)O[C@@](NC(=O)C3C=C4c5cccc6[nH]c(Br)c(c56)CC4N(C)C3)(C(C)C)C(=O)N12 (stereo not given in full)	?	10µM*
COC1[C@@H](O[C@@H]2O[C@H](C)[C@@H](O[C@H]3C[C@@](C)(O)[C@H](OC(=O)CC(C)C)[C@H](C)O3)[C@H](N(C)C)[C@H]2O)[C@@H](CC=O)C[C@@H](C)[C@@H](O)/C=C/C=C/C[C@@H](C)OC(=O)C[C@H]1OC(C)=O (stereo not given in full)	9%[17.8 µM]	7%[17.8 µM]
C=C(C)CO[C@H]1C=C[C@@H](c2ccccc2)O[C@H]1CO	-24%[8.59 µM]	2%[8.59 µM]
C[C@H]1CCC/C=C/C2C[C@H](O)C[C@H]2[C@H](O)/C=C/C(=O)O1 (stereo not given in full)	0.63µM*!	0.63µM*
CC(C)C[C@H](NC(=O)CNC(=O)[C@H](Cc1ccc(O)cc1)NC(=O)[C@H](CO)NC(=O)[C@H](Cc1c[nH]c2ccccc12)NC(=O)[C@H](Cc1cnc[nH]1)NC(=O)[C@@H]1CCC(=O)N1)C(=O)N[C@@H](CCCN=C(N)N)C(=O)N1CCC[C@H]1C(=O)NCC(N)=O (stereo in doubt)	-13%	-2%
O=C1c2ccccc2C(=O)N1CCCC[C@]12Cc3c(ccc4ccccc34)[C@H](O1)c1c(cc(-c3ccccc3)oc1=O)O2	-13%[8.59 µM]	?
CCCCCC(=O)N1C[C@H](O)[C@@H](n2cc(COC(=O)c3ccccc3)nn2)C[C@H]1c1ccc(OC)cc1	-29%	?
COC(=O)N[C@H](C(C(=O)OC)=C(C)NCc1ccccc1)c1ccc(Cl)cc1	27%[8.59 µM]	-17%[8.59 µM]
COC(=O)C1=C(C(=O)OC)[C@@H]2N(C)c3ccccc3[C@@]23C[C@@H](C(=O)OC)N(C(=O)Nc2cccc(C#N)c2)C3=N1	0%[8.59 µM]	27%[8.59 µM]
C=CCCOP1(=O)O[C@H](C=C)C[C@H](C=C)O1 (stereo not given in full)	-13%	-10%
O=C(Nc1cc(C(F)(F)F)ccc1O)Nc1cc(C(F)(F)F)ccc1O	-3%	12%
CN(C)Cc1ccccc1-c1cncnc1NCc1ccccc1	-5%	-25%
COCCC(=O)NCC1Cc2cc(Cl)cc(-c3ccc4[nH]ccc4c3)c2O1 (stereo not given)	7.1µM*	7.1µM*
CCn1c(-c2nonc2N)nc2c(C#CC(C)(C)O)nc(OCC(N)c3ccccc3)cc21 (stereo not given)	·	3.1µM*
O=C(C=Cc1cccc([N+](=O)[O-])c1)c1ccccc1	·	-27%[8.59 µM]
C[C@@H]1CN(Cc2ccc3c(c2)CN(Cc2coc4ccccc4c2=O)CCO3)C[C@H](C)O1	-6%	-30%
COC(=O)C1=C(C)N(Cc2ccccc2)C(=NCc2ccc(OC)cc2)NC1c1ccccc1 (stereo not given)	1%[8.59 µM]	-18%[8.59 µM]
CC[C@@]1(O)C(=O)OCc2c1cc1n(c2=O)Cc2cc3ccccc3nc2-1	?	2.2µM*
C=CC[C@@H]1C=C[C@@H](OC(=O)OCC)[C@@H](COC(=O)OCC)O1	-9%[8.59 µM]	17%[8.59 µM]
C[C@H]1CCCC(=O)CCC/C=C/c2c(O)cc(O)cc2C(=O)O1	-16%	-30%
CCOC(=O)CN1C(=O)NC(c2cccc(C(F)(F)F)c2)C(C(=O)OC)=C1C (stereo not given)	-14%[8.59 µM]	-11%[8.59 µM]
CCOC(=O)CN1C(=O)[C@]2(OC[C@@H]3Cc4ccccc4[C@H]3C=C2C)c2ccccc21	1%[8.59 µM]	-22%[8.59 µM]
O=C1[C@@H]2CSCCS(=O)(=O)N2C(=O)N1c1cccc2ccccc12	33%	25%
CCN1C(=O)NC(c2cccc(F)c2)C(C(=O)OC)=C1C (stereo not given)	7%[8.59 µM]	19%[8.59 µM]
COc1ccccc1CNc1ncncc1-c1ccccc1CN(C)C	-22%	?
SMILES	LASV entry inh	Marburg entry
CCOC(=O)CN1C(=O)NC(c2ccc(Br)cc2)C(C(C)=O)=C1C (stereo not given)	39%[8.59 µM]	47%[8.59 µM]
C#CCNC(=O)[C@H]1C=C(OC)C(=O)C[C@H]2c3ccccc3C[C@]12C	1%[8.59 µM]	8%[8.59 µM]
CC(=O)OC[C@H]1O[C@H](CCON=C(C)CCN2CCc3nc(-c4ccccc4)c(-c4ccccc4)cc3C2)C=C[C@H]1OC(C)=O	13%[8.59 µM]	?
FC(F)(F)c1cc(CO[C@H]2CCCN[C@H]2c2ccccc2)cc(C(F)(F)F)c1	25µM*	10µM*
Nc1nc(F)nc2c1ncn2[C@@H]1O[C@H](CO)[C@@H](O)[C@@H]1O	-7%	9%
CN1CCN(c2ccc(Nc3c4ccccc4nc4ccccc34)cc2)CC1	?	2µM*
CC(=O)OC1(c2ccccc2)CCN(CCc2ccccc2)CC1	-24%[107 µM]	?
COc1ccccc1C1CN(CCNC(=O)c2cnsn2)Cc2ccccc2O1 (stereo not given)	-5%	?
N[C@@]1(C(=O)O)CN[C@@H](C(=O)O)C1	-4%	28µM*
Cc1ccc(CN2[C@@H](C)[C@@H](c3ccccc3)Oc3c(Cl)cccc3S2(=O)=O)cc1	2%	?
CCCC[C@]12Cc3cc(OC)c(OC)cc3[C@H](O1)C1=C(O2)C(=O)c2ccccc2C1=O	5%[8.59 µM]	5%[8.59 µM]
CN(C)Cc1ccccc1-c1nc(N2CCOCC2)c2ccccc2n1	-11%	18µM*
OC(CCN1CCCCC1)(c1ccccc1)C1CC2C=CC1C2 (stereo not given)	22µM*!	10µM*
C[C@@H]1CC2CCC[C@@H]2[C@]2(O1)C(=O)Nc1cccc(Br)c12 (stereo not given in full)	72%[8.59 µM]	8%[8.59 µM]
CCOC(=O)CCN1C(=O)[C@@H]2[C@H]3[C@H](O)[C@H](O)CC(=NO[C@@H]4O[C@H](COC(C)=O)[C@@H](OC(C)=O)[C@H](OC(C)=O)[C@@H]4OC(C)=O)[C@H]3CC[C@H]2C1=O	-16%[8.59 µM]	-6%[8.59 µM]
COC(=O)C1=C(C)N(Cc2ccccc2)C(=O)NC1c1cccc(C(F)(F)F)c1 (stereo not given)	5%[8.59 µM]	17%[8.59 µM]
COC(=O)C1=C(C)N(Cc2ccccc2)C(=O)NC1CCc1ccccc1 (stereo not given)	6%[8.59 µM]	23%[8.59 µM]
OCc1cc(C(O)CNCCCCCCOCCCCc2ccccc2)ccc1O (stereo not given)	?	16µM*
COC(=O)N[C@@H](c1cccc(F)c1)[C@]1(C(=O)OC)CCCC1=O	4%[8.59 µM]	3%[8.59 µM]
O=C1CCc2ccc(OCCCCN3CCN(c4cccc(Cl)c4Cl)CC3)cc2N1	?	2%
C=C1C(=O)O[C@H]2[C@H]1CC/C(C)=C\CC[C@@]1(C)O[C@@H]21	7.9µM*	14µM*
CC(NC(=O)c1cc(F)ccc1F)c1nnc2n1CCN(Cc1ccc(-c3ccccc3)cc1)CC2 (stereo not given)	?	-33%
c1ccc2sc(C3(NCC4CC4)CCCCC3)cc2c1	?	14µM*
CC(=O)Nc1ccc(-c2c(C)cc3oc(=O)cc(-c4ccccc4)c3c2C)cc1	7.9µM*	-22%
Nc1ccc(O)cc1	45µM*	50µM*
C[C@H]1[C@@H](c2ccccc2)Oc2c(Cl)cccc2S(=O)(=O)N1Cc1cccc(Cl)c1	-28%	?
CN(C)CCC=C1c2ccccc2C=Cc2ccccc21	32µM*!	11µM*
